Consider 13 compounds from PubChem BioAssay (Tox21).

The structures appear in SMILES notation. Several values for one entry are separate records, joined by “and”; a condition that tells them apart may be missing. Equal values may be shown once. Records with an inconclusive call do not appear. More than one record can exist for a structure, and the calls need not agree. Activity calls are given as the source filed them. Calls follow the shape of the dose curve; as a rule, active = well fitted curve in the direction sought with a large enough effect in the repeat runs; inconclusive = weak or mixed curves; inactive = no such curve, though single readings can be large; an effect the other way counts as inactive or inconclusive.

Assay [1] can be described thus: qHTS RealTime-Glo MT Cell Viability Assay in HepG2 cells - 40 hour (AID 1224870). Also: nearly all actives have a fitted effect of over 50% in size. The method, boiled down:
(§1)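 HepG2 cells (600/well) mixed with RealTime-Glo MT reagent, settled 5 h at 37 C/5% CO2 before compound addition. Nonlytic NanoLuc luminescence from viable-cell prosubstrate reduction read repeatedly during 40 h treatment at 37 C.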
A general note: qHTS replaces the single test concentration by a dilution series.

The nature of assay [2]: A CellTox Green Cytotoxicity Assay to monitor cytotoxicity in HEK293 cells - 40 hour (AID 1224871). Also: nearly all actives have a fitted effect of over 45% in size. Also: potency is read from the fitted curve at half-maximal effect. In short, it runs like this:
(§2)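 Fluorescence intensity, read at 0, 8, 16, 24, 32 and 40 h of compound treatment, reflected dye binding to DNA of dead HEK293 cells; compounds (23 nL, DMSO) were added 5 h after plating cells with reagent.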

Assay [3] in a line: qHTS RealTime-Glo MT Cell Viability Assay in HEK293 cells - 16 hour (AID 1224872). Also: nearly all actives have a fitted effect of over 50% in size. Also: potency is read from the fitted curve at half-maximal effect. In short, it runs like this:
(§3)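 HEK293 cells were seeded at 600 cells/well together with NanoLuc luciferase and cell-permeant prosubstrate, preincubated 5 h at 37 C/5% CO2, then given compound in DMSO by pintool. Luminescence from viable-cell prosubstrate reduction was read repeatedly over 40 h.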

The nature of assay [4]: qHTS RealTime-Glo MT Cell Viability Assay in HepG2 cells - 8 hour (AID 1224873). Also: nearly all actives have a fitted effect of over 55% in size. In short, it runs like this: as §1
A short description of assay [5]: qHTS RealTime-Glo MT Cell Viability Assay in HEK293 cells - 40 hour (AID 1224874). Also: nearly all actives have a fitted effect of over 50% in size. Also: potency is read from the fitted curve at half-maximal effect. As to conditions: RealTime-Glo luminescence; max response: stronger effect = lower value. The method, boiled down:
(§4)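 Viable HEK293 cells reduce a cell-permeant prosubstrate; the product diffuses out and is consumed by NanoLuc in the medium to give light. Compounds went in after a 5 h incubation and plates were read over the treatment course.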

Assay [6] can be described thus: A CellTox Green Cytotoxicity Assay to monitor cytotoxicity in HepG2 cells - 16 hour (AID 1224876). Also: nearly all actives have a fitted effect of over 45% in size. The method, boiled down: (§5)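 Using 1536-well format, dye-containing HepG2 suspension was seeded, allowed 5 h at 37 C/5% CO2, dosed by pintool with compounds, positive and negative controls, and imaged for fluorescence across 40 h.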
A short description of assay [7]: qHTS RealTime-Glo MT Cell Viability Assay in HepG2 cells - 32 hour (AID 1224877). Also: nearly all actives have a fitted effect of over 55% in size. The method, boiled down:
(§6)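 HepG2 cells were seeded at 600 cells/well together with NanoLuc luciferase and a cell-permeant prosubstrate, preincubated 5 h at 37 C/5% CO2, then pin-dosed with compounds in DMSO. Nonlytic luminescence from viable cells was read at each time point.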

A short description of assay [8]: A CellTox Green Cytotoxicity Assay to monitor cytotoxicity in HepG2 cells - 24 hour (AID 1224878). Also: nearly all actives have a fitted effect of over 45% in size. Also: potency is read from the fitted curve at half-maximal effect. The method, boiled down: as §5
Assay [9] in a line: A CellTox Green Cytotoxicity Assay to monitor cytotoxicity in HepG2 cells - 40 hour (AID 1224879). Also: nearly all actives have a fitted effect of over 40% in size. Also: potency is read from the fitted curve at half-maximal effect. The method, boiled down: as §5
The nature of assay [10]: A CellTox Green Cytotoxicity Assay to monitor cytotoxicity in HEK293 cells - 32 hour (AID 1224881). Also: nearly all actives have a fitted effect of over 40% in size. Also: potency is read from the fitted curve at half-maximal effect. In short, it runs like this:
as §2

The nature of assay [11]: A CellTox Green Cytotoxicity Assay to monitor cytotoxicity in HepG2 cells - 0 hour (AID 1224882). Also: nearly all actives have a fitted effect of over 35% in size. In short, it runs like this:
as §5

Assay [12] in a line: A CellTox Green Cytotoxicity Assay to monitor cytotoxicity in HepG2 cells - 32 hour (AID 1224883). Also: nearly all actives have a fitted effect of over 50% in size. Also: potency is read from the fitted curve at half-maximal effect. The method, boiled down: as §5
A short description of assay [13]: A CellTox Green Cytotoxicity Assay to monitor cytotoxicity in HEK293 cells - 8 hour (AID 1224884). Also: nearly all actives have a fitted effect of over 35% in size. In short, it runs like this: as §2
The nature of assay [14]: qHTS RealTime-Glo MT Cell Viability Assay in HepG2 cells - 16 hour (AID 1224885). Also: nearly all actives have a fitted effect of over 50% in size. The method, boiled down:
as §6

A short description of assay [15]: qHTS RealTime-Glo MT Cell Viability Assay in HEK293 cells - 8 hour (AID 1224887). In short, it runs like this:
as §4

A short description of assay [16]: A CellTox Green Cytotoxicity Assay to monitor cytotoxicity in HEK293 cells - 16 hour (AID 1224888). Also: nearly all actives have a fitted effect of over 35% in size. The method, boiled down: as §2
Assay [17] can be described thus: qHTS RealTime-Glo MT Cell Viability Assay in HepG2 cells - 0 hour (AID 1224889). Also: nearly all actives have a fitted effect of over 50% in size. In short, it runs like this: as §6
Assay [18] in a line: qHTS RealTime-Glo MT Cell Viability Assay in HEK293 cells - 24 hour (AID 1224886). Also: nearly all actives have a fitted effect of over 50% in size. Also: potency is read from the fitted curve at half-maximal effect. In short, it runs like this:
as §3

The nature of assay [19]: A CellTox Green Cytotoxicity Assay to monitor cytotoxicity in HEK293 cells - 24 hour (AID 1224875). Also: series mostly up to about 77 µM; nearly all actives have a fitted effect of over 45% in size. In short, it runs like this:
as §2

Assay [20] in a line: qHTS RealTime-Glo MT Cell Viability Assay in HEK293 cells - 0 hour (AID 1224880). The method, boiled down: as §4
% is scaled to controls: 0 for no effect and ±100 for the full control effect.

Regarding `COC(=O)c1ccc(C=O)cc1`, the outcome in assay [1], in assay [4] and in [7] was inactive. Further, the Potency result in assay [2], in [3], in assay [6], in assay [8], in assay [9] and in assay [10] was “inactive” each time. Moreover, the Potency result in assay [11], in [12], in assay [13], in assay [14], in assay [15] and in assay [16] was “inactive” in each case. For the same compound, the Potency entry in [17] was “inactive”. For the same compound, the max response in assay [5] was -13.1% (inactive) and 1.66% (inactive).
In the case of `C/C=C/c1ccc(O)c(OC)c1`, the result in assay [1], in assay [4] and in assay [7] was inactive. For the same compound, the Potency result in assay [2], in assay [3], in assay [6], in assay [8], in [9] and in [11] was “inactive” throughout. Also, the Potency entry in assay [12], in [13], in assay [14], in [18], in assay [15] and in assay [16] was “inactive” in each case. Moreover, the Potency entry in assay [17] is “inactive”. The max response in assay [5] is -5.09% (inactive) and 1.37% (inactive) and 1.68% (inactive).
As for `NC(=O)OCC(COC(N)=O)c1ccccc1`, the compound was classed as inactive in [1] and in [7]. In addition, the Potency result in assay [2], in [3], in [19], in [6], in assay [8] and in assay [9] was “inactive” throughout. Further, the Potency entry in assay [20], in assay [11], in assay [12], in [13], in assay [14] and in [18] was “inactive” each time. Moreover, the Potency entry in [15], in assay [16] and in assay [17] was “inactive” throughout. Also, in [5], the max response is 1.64% (inactive) and -0.593% (inactive).
For the compound `NC(=O)N1c2ccccc2C=Cc2ccccc21`, the compound was called inactive in [1] and in assay [7]. Further, the Potency result in assay [2], in assay [3], in assay [19], in [6], in assay [8] and in [9] was “inactive” each time. For the same compound, the Potency entry in [20], in [10], in assay [11], in [12], in assay [13] and in [14] was “inactive” in each case. In addition, the Potency entry in assay [18], in [15], in assay [16] and in assay [17] was “inactive” each time. Moreover, the Potency in assay [5] was 34.5 µM (active). Besides, the max response in [5] was -19.3% (inactive) and 0.148% (inactive).
As to `CC(C)(C)CC(C)(C)c1ccc(O)c(-n2nc3ccccc3n2)c1`, the compound was classed as inactive in assay [1] and in [7]. Besides, the Potency entry in assay [2], in assay [6], in [8], in assay [9], in assay [10] and in assay [11] was “inactive” each time. Also, the Potency result in assay [12], in assay [13], in assay [14], in assay [15], in assay [16] and in assay [17] was “inactive” each time. Moreover, the Potency in [3] was 44.3 µM (active) and inactive; in assay [5] it was 49.7 µM (active); in assay [18], 49.7 µM (active) and inactive. The max response in assay [5] is -13.8% (inactive) and -3.1% (inactive).
As to `C#C[C@]1(O)CC[C@H]2[C@@H]3CCC4=CC(=O)CC[C@@H]4[C@H]3CC[C@@]21CC`, the result in assay [1] and in assay [7] was inactive. Further, the Potency in assay [2] was 49.1 µM (active) and inactive; in assay [3] it was 43.6 µM (active) and inactive; in assay [5] it was 43.6 µM (active); in assay [8] it was “inactive and 38.9 µM (active)”; in assay [9], “inactive and 43.6 µM (active)”; in [10] it was 49.1 µM (active) and inactive. Besides, the Potency entry in [12] is “inactive and 43.6 µM (active)”; in [18] it was 43.6 µM (active) and inactive. For the same compound, in [5], the max response was -17.5% (inactive). The Potency entry in [6], in [20], in assay [11], in assay [13], in assay [14] and in assay [15] was “inactive” in each case. The Potency result in assay [16] and in assay [17] was “inactive” each time.
Regarding `CN/C(=C\[N+](=O)[O-])NCCSCc1ccc(CN(C)C)o1`, the outcome in assay [1] and in [7] was inactive. Moreover, the Potency result in assay [2], in assay [3], in [19], in [6], in assay [8] and in assay [9] was “inactive” throughout. For the same compound, the Potency result in [10], in assay [11], in assay [12], in assay [13], in [14] and in [18] was “inactive” each time. For the same compound, the Potency result in assay [15], in [16] and in [17] was “inactive” each time. The max response in [5] is 4.86% (inactive) and 0.756% (inactive).
Take `COc1ccccc1O`: the outcome in [1], in assay [4] and in assay [7] was inactive. In addition, the Potency result in [2], in assay [3], in assay [6], in assay [8], in assay [9] and in [20] was “inactive” in each case. Moreover, the Potency result in assay [11], in assay [12], in assay [13], in [14], in [18] and in assay [15] was “inactive” in each case. Moreover, the Potency result in assay [16] and in assay [17] was “inactive” each time. For the same compound, the max response in assay [5] was 18.7% (inactive) and 1.57% (inactive) and 2.8% (inactive).
As to `COCCOCCOC`, the result in [1], in assay [4] and in assay [7] was inactive. Moreover, the Potency entry in assay [2], in [3], in [6], in assay [8], in [9] and in assay [20] was “inactive” each time. In addition, the Potency result in assay [11], in [12], in assay [13], in assay [14], in assay [15] and in assay [16] was “inactive” throughout. Besides, the Potency result in assay [17] was “inactive”. Besides, the max response in assay [5] is 13% (inactive) and 10.3% (inactive).
For `CC(=O)OC/C=C(C)/C=C/C=C(C)/C=C/C1=C(C)CCCC1(C)C`, the compound was classed as inactive in [1], in assay [4] and in assay [7]. Also, the Potency entry in [2], in assay [3], in assay [6], in [8], in assay [9] and in assay [11] was “inactive” in each case. The Potency result in [12], in assay [13], in [14], in [15], in assay [16] and in [17] was “inactive” each time. Further, the max response in assay [5] was -17.8% (inactive) and 3.29% (inactive) and 17.2% (inactive).
As to `Cc1c(N(C)CS(=O)(=O)O)c(=O)n(-c2ccccc2)n1C`, the call in assay [1] and in assay [7] was inactive. In addition, the Potency result in assay [2], in [3], in assay [19], in assay [6], in assay [8] and in assay [9] was “inactive” each time. Moreover, the Potency entry in assay [20], in assay [10], in assay [11], in assay [12], in assay [13] and in assay [14] was “inactive” in each case. The Potency entry in [15], in assay [16] and in [17] was “inactive” throughout. The max response in [5] was -0.4% (inactive) and 7.69% (inactive).
Regarding `CCOCCO`, the call in assay [1], in assay [4] and in [7] was inactive. For the same compound, the Potency entry in assay [2], in assay [3], in assay [6], in [8], in assay [9] and in assay [10] was “inactive” throughout. The Potency entry in [11], in [12], in [13], in assay [14], in assay [15] and in assay [16] was “inactive” each time. In addition, the Potency entry in assay [17] is “inactive”. Moreover, in [5], the max response was 1.5% (inactive) and 7.11% (inactive).
For the compound `O=C(OCc1ccccc1)c1ccccc1`, the outcome in assay [1], in assay [4] and in [7] was inactive. Moreover, the Potency in assay [2] was 43.8 µM (active) and inactive; in [10], 43.8 µM (active) and inactive. The Potency result in [3], in assay [6], in [8], in assay [9], in assay [11] and in [12] was “inactive” throughout. Further, the Potency entry in [13], in [14], in assay [18], in assay [15], in [16] and in assay [17] was “inactive” throughout. Further, in assay [5], the max response was -12% (inactive) and 0.176% (inactive) and 2.06% (inactive).
